# VDR inh – Inhibitors of the vitamin D receptor (VDR): qHTS. Vitamin D3 receptor (Homo sapiens), P11473. Potency, µM, for the others: max response, negative = inhibition, most hits filed as inhibitors. 400,000 tested, 0.93% active. VDR-SRC2-3 peptide fluorescence polarization, 2 h; further: potency means the concentration at half of the fitted maximal effect; on the % scale 0 is the no-effect control and ±100 the full control effect
# Target sequence (P11473 whole entry, looked up): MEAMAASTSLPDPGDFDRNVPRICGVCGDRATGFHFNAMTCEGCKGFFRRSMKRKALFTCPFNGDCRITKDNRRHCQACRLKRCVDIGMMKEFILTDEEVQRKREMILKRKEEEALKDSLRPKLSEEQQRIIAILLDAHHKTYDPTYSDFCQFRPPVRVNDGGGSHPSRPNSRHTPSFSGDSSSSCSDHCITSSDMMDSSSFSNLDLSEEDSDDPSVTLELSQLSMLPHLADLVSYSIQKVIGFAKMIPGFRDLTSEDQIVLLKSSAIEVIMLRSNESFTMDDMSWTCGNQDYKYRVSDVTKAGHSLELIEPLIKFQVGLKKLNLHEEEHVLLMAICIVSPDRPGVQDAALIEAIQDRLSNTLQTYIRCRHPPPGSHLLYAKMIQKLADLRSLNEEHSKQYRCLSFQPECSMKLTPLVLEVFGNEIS
#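 VDR–SRC2-3 interaction, FP format. Cmpds 23 nl via pintool, brief spin, 2 h ambient incubation.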
# TrxR1 substrate – qHTS Assay for Substrates of Mammalian Selenoprotein Thioredoxin Reductase 1 (TrxR1): qHTS. Thioredoxin reductase 1, cytoplasmic (Rattus norvegicus), O89049. purified TrxR1 substrate turnover, NADPH consumption readout. Potency, µM (doses to about 114 µM), inactives show at the top dose activity change, negative = substrate turnover. 390,000 tested, 0.01% active. AID 588456, 2011; further: potency means the concentration at half of the fitted maximal effect; on the % scale 0 is the no-effect control and ±100 the full control effect; nearly all actives have a fitted effect of over 50% in size
#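 Rat TrxR1, dispensed at 90 nM, was prereduced with 400 uM NADPH (final) for 5 min at ~22 deg C, then incubated with compound 15 min before 400 uM selenite. A first-read NADPH fluorescence drop versus no-compound background flagged substrates.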
# GCN5L2 inh – qHTS Assay for Inhibitors of GCN5L2; Histone acetyltransferase KAT2A (Homo sapiens), Q92830; GCN5L2 HAT assay, ThioGlo1 CoA-SH fluorescence; Potency, µM (titrated, usually from 58.9 µM), for inactives: at the highest dose activity change, negative = inhibition, hits mostly inhibitors; 390,000 tested, 0.21% active; AID 504327, 2011; further: potency means the concentration at half of the fitted maximal effect; on the % scale 0 is the no-effect control and ±100 the full control effect
#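 Compounds, pin-transferred from DMSO stocks, meet 20nM GCN5L2 for 15 min before the reaction begins with H3(1-25) peptide (75uM) and acetyl-CoA (70uM). Thiol-reactive ThioGlo1 reports CoA release over 20 min at room temperature.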
# rTrxR1 inhibitor – qHTS Assay for Inhibitors of Mammalian Selenoprotein Thioredoxin Reductase 1 (TrxR1): qHTS | Thioredoxin reductase 1, cytoplasmic (Rattus norvegicus), O89049 | recombinant rTrxR1, NADPH fluorescence consumption, selenite substrate | Potency, µM (titrated, usually from 114 µM), for inactives: at the highest dose activity change, negative = inhibition, most hits filed as inhibitors | 390,000 tested, 1% active; further: potency means the concentration at half of the fitted maximal effect; on the % scale 0 is the no-effect control and ±100 the full control effect; nearly all actives have a fitted effect of over 65% in size
#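 Rat TrxR1 (90 nM in the dispensed reagent) was pre-reduced with 400 uM NADPH for 5 min at room temperature, then incubated with compound for 15 min. After 400 uM selenite was added, NADPH fluorescence (Ex 340/Em 450 nm) was followed for 8 min.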
# USP1 UbRho – Inhibitors of USP1/UAF1: Hit Validation in Primary Assay; shares compounds with VDR inh; Ub-Rhodamine cleavage, fluorescence kinetic read; Potency, µM (titrated, usually from 56.8 µM), inactives show top-dose activity change, negative = inhibition, most hits filed as inhibitors; 50 tested, 50% active; AID 540327, 2011
# VDR confirm – qHTS for Inhibitors of the vitamin D receptor (VDR): Hit Validation in Primary Screen; shares compounds with VDR inh; VDR-coactivator inhibition assay, qHTS confirmation; Potency, µM, most hits filed as inhibitors; 840 tested, 89% active; AID 602199, 2012; further: potency means the concentration at half of the fitted maximal effect
# VDR FP – qHTS for Inhibitors of the vitamin D receptor (VDR): Hit Validation using a Fluorescein Assay. VDR-coactivator binding, fluorescein fluorescence polarization. Potency, µM (series often up to 57.1 µM), for the others: top-dose activity change, negative = inhibition, most hits filed as inhibitors. 840 tested, 48% active. shares compounds with VDR inh; further: potency means the concentration at half of the fitted maximal effect
# VDR bla reporter – qHTS for Inhibitors of the vitamin D receptor (VDR): Hit Validation using a Beta-Lactamase Assay; Potency, µM (titrated, usually from 46.1 µM), for the others: at the highest dose activity change, negative = inhibition, most hits filed as inhibitors; VDR beta-lactamase reporter cells, FRET ratio; cells co-treated with VDR agonist LG190178; 840 tested, 23% active; shares compounds with VDR inh; further: potency means the concentration at half of the fitted maximal effect; on the % scale 0 is the no-effect control and ±100 the full control effect
# VDR cytotox – qHTS for Inhibitors of the vitamin D receptor (VDR): Hit Validation using a Cytotoxicity Assay; shares compounds with VDR inh; cytotoxicity counter-screen, cell viability, qHTS; Potency, µM (highest dose often 48.3 µM), without a hit: at the highest dose activity change, negative = cytotoxicity, hits mostly cytotoxic; 840 tested, 18% active;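 further: potency means the concentration at half of the fitted maximal effect; plate controls were DMSO for no effect and high-concentration cycloheximide for full effect; nearly all actives have a fitted effect of over 75% in size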
# * hit, by the source's call; ? = inconclusive; . = no result shown; [ ] = remark or other dose. An excerpt weighted towards active compounds, which were near 1.8% of everything screened. The call rests on the fitted dose curve; in most records, active means well fitted curve in the direction sought with a large enough effect; inconclusive means small, poorly fitted or top-dose-only effect, or another doubt; inactive means no such curve, though single readings can be large; an effect the other way counts as inactive or inconclusive.
SMILES,VDR inh,TrxR1 substrate,GCN5L2 inh,rTrxR1 inhibitor,VDR confirm,VDR FP,VDR bla reporter,VDR cytotox,others
Fc1ccc(CSc2nnc(-c3cccnc3)n2Cc2ccco2)cc1,-13%,18%,-5%,?,.,.,.,.,
CC(C)c1nnc(NC(=O)c2nc(S(=O)(=O)Cc3ccccc3F)ncc2Cl)s1,20µM*,0%,4%,50µM*,8.4*,3.2µM*,18µM*,21µM*,
C[C@@](Cc1ccccc1)(NC(=O)CN)c1ccccc1,0%,.,3%,.,.,.,.,.,
N[C@@H](Cc1cc(-c2ccc(Cl)cc2Cl)cc(CP(=O)(O)O)c1O)C(=O)O,45µM*,.,?,.,.,.,.,.,USP1 UbRho=42µM*
Cc1ccc(C(c2cc(Cl)c3cccnc3c2O)N2CCN(C)CC2)cc1 (configuration not stated),45µM*,6%,32µM*,4.5µM*,19*,?,-28%,?,
O=C1CCCC2=C1C1(O)C(=O)c3ccccc3C1(O)O2 (configuration not stated),?,-5%,-3%,6%[57.1 µM],2.5*,2.2µM*,9%,12%,
COc1ccc(S(=O)(=O)n2nc(-c3ccco3)nc2NCc2ccc(OC)c(OC)c2)cc1,0%,-1%,-14%,9%,.,.,.,.,
CSc1nnc(NC(=O)c2nc(S(=O)(=O)Cc3ccccc3F)ncc2Cl)s1,20µM*,-2%,-5%,40µM*,6*,7.9µM*,7.3µM*,11µM*,
O=C(CN1CCN(S(=O)(=O)c2ccc(F)cc2)CC1)c1ccc(O)c(O)c1,17%,-11%[57.1 µM],-14%,-66%,.,.,.,.,
O=[N+]([O-])c1c(Nc2ccc(O)cc2)cc(Cl)c2nonc12,?,3%[57.1 µM],1%,?,2.5*,2µM*,?,9.5µM*,
COC(=O)c1cc(C#N)c(=O)[nH]c1C,6%,0%,-2%,0%,.,.,.,.,
COC(=O)c1ccccc1NC(=O)c1nc(S(=O)(=O)Cc2ccccc2)ncc1Cl,?,8%,-18%,8.9µM*,3.2*,3.2µM*,9.2µM*,21µM*,
[O-]/[N+](=C/c1ccc(F)cc1)c1ccc(Cl)cc1,32µM*,-16%,1%,-16%,24*,?,-13%,6%,
Cc1ccc(/C=C2/SC(=O)NC2=S)o1,35µM*,-27%,?,56µM*,24*,22µM*,27%,-23%,
CCCCCCCCCCCC1=C(O)C(=O)C=C(O)C1=O,?,-5%,.,4%,.,.,.,.,
OCCN1CCN(CC/C=C2/c3ccccc3Sc3ccc(C(F)(F)F)cc32)CC1,?,-9%[57.1 µM],?,-7%[57.1 µM],.,.,.,.,USP1 UbRho=?
[O-]/[N+](=C\c1ccncc1)c1ccc(Br)cc1,45µM*,-5%,-11%,35µM*,9.5*,?,6%,2%,
CCN(CC)c1ccc(C=Nc2ccc(N(C)C)cc2)c(O)c1,?,-3%[57.1 µM],-6%,-8%[57.1 µM],4*,303%,-28%,-9%,
O=C(CNC1=NCCS1)c1c[nH]c2ccccc12,.,-1%,.,1%,.,.,.,.,
N#CC1=C2SCN(Cc3ccco3)CN2C(=O)CC1c1cccc2ccccc12 (configuration not stated),?,-5%,-26%,?,.,.,.,.,
NC(CCC(=O)NCS(=O)(=O)O)C(=O)O (configuration not stated),15%,.,56%,-5%,.,.,.,.,
Cc1cccc(NC(c2ccc(O)cc2)c2ccc3ccc(C)nc3c2O)n1 (configuration not stated),45µM*,3%,-9%,?,11*,?,26%,0%,
O=c1[nH]c(/C=C/c2ccccc2Cl)c([N+](=O)[O-])c(=O)[nH]1,35µM*,-10%,-12%,-46%,19*,11µM*,17%,26%,
CCCN(C(=O)c1cc2c(Cl)nc3ccccc3c2s1)c1cccc(C)c1,-2%,-8%,-8%,18%,.,.,.,.,
COc1ccccc1CNc1ncncc1-c1ccoc1,?,.,-6%,.,.,.,.,.,
SMILES,VDR inh,TrxR1 substrate,GCN5L2 inh,rTrxR1 inhibitor,VDR confirm,VDR FP,VDR bla reporter,VDR cytotox,others
CC(=O)Nc1sc(N/N=C\c2ccccc2F)nc1-c1cccs1,50µM*,5%,-9%,20%,2.4*,2.2µM*,29%,?,
CCOC(=O)N1C(=O)[C@@](CC)(c2ccccc2)N1C(=O)OCC,79µM*,-9%,1%,2.2µM*,21*,-23%,5%,?,
CCc1ccc(C(=O)c2cn(CC(=O)NCCc3ccc(OC)c(OC)c3)c3nc(C)ccc3c2=O)cc1,-2%,-6%[57.1 µM],-3%,-10%[57.1 µM],.,.,.,.,
CCN(CC)S(=O)(=O)c1nnc(NC(=O)COc2ccc(C)cc2)s1,9%,-8%,-4%,-17%,.,.,.,.,
Cc1ccc(-c2cc(C(=O)Nc3ccccn3)c3ccccc3n2)o1,-20%,15%[57.1 µM],-13%,-70%,.,.,.,.,
CC(C)(C)c1ccc(NC(=O)COC(=O)c2ccccc2OCC(=O)Nc2ccc(Br)cc2)cc1,.,-10%,.,1%,.,.,.,.,
Nc1ccc(-c2nc3ccc(-c4nc5ccc(N)cc5[nH]4)cc3[nH]2)cc1,2%,66%[57.1 µM],?,16%[57.1 µM],.,.,.,.,USP1 UbRho=?
O=C(Cc1ccc(OCC2CCCCC2)cc1)NO,.,-2%,.,-3%,.,.,.,.,
O=[N+]([O-])c1c(Nc2ccccn2)cc(Cl)c2nonc12,?,-12%,?,1.3µM*,3.4*,?,3.7µM*,5.8µM*,
